Values joined by “and” are separate entries in the source; they are usually repeats but may differ in a detail not shown here. Equal values may be shown once. Out of some 300,000 compounds screened, about 37,000 (12%) were called active. Only a selection was taken, and actives are over-represented in it overall. Unmarked numbers belong to inactive results. Rule as the data show it: active = max response mostly above about 13% (no sharp cut-off); inactive = mostly below about 14%.
Assay: Cycloheximide Counterscreen for Small Molecule Inhibitors of Shiga Toxin; also: read at 38.3 µM for the half of the compounds with a filed dose; 0% is about no effect
Conditions: cell reporter, cycloheximide protein synthesis inhibition counterscreen; hits give high values

Compound | max response
Cn1c(SCC(=O)Nc2ccc(Cl)cc2)nc(O)cc1=O | -0.536%
CCOc1ccc(NC(=O)c2ccccc2NS(C)(=O)=O)cc1 | 15.1% (active)
CCOc1ccc(C(=O)Nc2ccc(S(=O)(=O)NCC3CCCO3)cc2)cc1OCC (stereo unspecified) | -3.06%
Cc1cc(OCC(=O)N2CCN(c3ncccn3)CC2)ccc1Cl | -2.98%
CCCc1ccc(OCC(O)CN2CCN(CCO)CC2)cc1 (stereo unspecified) | -1.67%
COc1ccc(NC(=O)ON=C2c3ccccc3-c3ccccc32)cc1 | 36.1% (active)
Cc1cc(F)ccc1NC(=O)C(C)n1c2ccccc2c2nc(=O)cc(C)n21 (stereo unspecified) | -0.783%
O=C(CSc1cccc[n+]1[O-])c1ccc(Cl)cc1 | 16.8% (active)
O=C(Cn1cnc2ccccc21)N/N=C/c1ccco1 | 7.5%
CCOC(=O)N1CCN(C(=O)COc2ccc(Cl)cc2C)CC1 | -3.61%
O=C(COC(=O)CNC(=O)c1ccccc1F)NCC(F)(F)F | -1.02%
O=C(c1ccccc1)C(Cn1cncn1)C(Sc1ccccc1)c1ccccc1 (stereo unspecified) | -6.69%
O=C(Nc1cccc([N+](=O)[O-])c1)N1CCc2ccccc2C1 | 51.1% (active)
N/C(=N\OC(=O)/C=C/c1ccccc1)c1ccc(Br)cc1 | 1.02%
Cc1ccc(NC(=O)CNCc2ccccn2)cc1S(=O)(=O)N(C)C | 19.5%
CN(c1ccccc1)S(=O)(=O)c1ccc(Cl)c(C(=O)NCCc2c[nH]c3ccccc23)c1 | -2.81%
CC(NC(=O)c1ccco1)c1ccc2c(c1)OCO2 (stereo unspecified) | -2.24%
CCCc1cc(=O)[nH]c(SCC(=O)c2cc(C)n(CCC)c2C)n1 | 7.55%
Nc1nc(SCC(=O)Nc2ccc(Cl)cc2C(F)(F)F)n[nH]1 | -3.77%
N#C/C(=C\c1ccccc1C(F)(F)F)C(=O)Nc1ccccc1F | -2.94%
CCc1ccc(-c2nnn(Cc3nn[nH]n3)n2)cc1 | -4.49%
CCCCCCCCCOC1OC(CO)C(O)C(O)C1NC(C)=O (stereo unspecified) | 2.49%
O=S(=O)(NCC1OCCc2ccccc21)c1ccccc1 (stereo unspecified) | 1.35%

Compound | max response
Cc1ccc(N2CCN(c3ccc(C)cc3)C2c2ccccn2)cc1 | 21.8% (active)
CC(C)(CNC(=O)c1ccc(Cl)c(S(=O)(=O)N2CCc3ccccc3C2)c1)N1CCOCC1 | -3.28%
COc1cccc(C(=O)Nc2nnc(S(=O)(=O)N3CCCCC3)s2)c1 | -1.34%
O=C(CNC(=O)[C@@H]1Cc2ccccc2CN1)NC1CCCCC1 | 1.46%
c1ccc2c(-c3nn4nnnc4c4ccccc34)cccc2c1 | 8.28%
COc1ccc(C(=O)NC(C)CCc2ccccc2)c(OC)c1 (stereo unspecified) | 25.4% (active)
COCc1cc(C)nc2sc(C(=O)NC3CCCCC3)c(N)c12 | 11.4%
Cc1noc(NS(=O)(=O)c2ccc(NC(=O)C34CCC(CC3)C4)cc2)c1C | -1.3%
CCC(CC)NC(=O)/C=C/c1cccc([N+](=O)[O-])c1 | -4.49%
COc1cccc(N(CC(=O)NC2CCCC2)C(=O)Cn2nnc(-c3ccc(C)o3)n2)c1 | -3.92%
CC(=O)C1=C(C)NC(=O)NC1c1ccc2c(c1)OCO2 (stereo unspecified) | 0.903%
O=C(O)/C(=C/c1cccnc1)NC(=O)c1ccccc1 | 0.766%
Nc1nonc1-n1nnc(C(=O)N/N=C\c2ccncc2)c1CN1CCCCC1 | -1.14%
CCCn1nnc2sc3c(c2c1=O)CCC(C)C3 (stereo unspecified) | 35.5% (active)
COc1ccc(/C=C2\SC(=S)N(CCC(=O)Nc3ccccn3)C2=O)cc1OC | -7.17%
O=C(Nc1ccccc1)Nc1ccc(C(F)(F)F)cn1 | 13%
c1ccc(-c2cn3c(n2)CCc2ccc4cccnc4c2-3)cc1 | 11.1%
CC1CN(C(=O)CCC(=O)NC2CCN(Cc3ccccc3)CC2)c2ccccc2O1 (stereo unspecified) | -2.34%
O=C(Nc1ccc(OCC(=O)N2CCOCC2)cc1)c1cc(F)c(F)cc1Cl | 2.51%
COc1cccc(NC(=O)CCc2nnc3ccc(N4CCC(C)CC4)nn23)c1 | -5.83%
CC(NC(=S)Nc1ccccc1)C(c1cccs1)N1CCOCC1 (stereo unspecified) | -0.819%
CCOc1cc(/C=C(\C#N)c2nc(-c3cccs3)c(NC(C)=O)s2)ccc1O | 1.82%
Cc1cc(=O)n2nc(N3CCC(C(=O)Nc4c(F)c(F)c(F)c(F)c4F)CC3)sc2n1 | 4.09%

Compound | max response
CCOCCCNC(=O)C(NC(=O)CNC(=O)c1ccccc1)c1ccc(OC)cc1 (stereo unspecified) | -3.78%
CN(C)c1ccc(/C=C/C(=O)c2ccc(C(C)(C)C)cc2)cc1[N+](=O)[O-] | 9.22%
COc1cc(CN2CCN(Cc3ccc(C)cc3)CC2)c([N+](=O)[O-])cc1OC | -2.69%
CCC1=Nc2cc(C(=O)NCCCN3CCOCC3)ccc2Sc2ccc(Br)cc21 | -2.78%
COc1ccc(-n2nc(C(=O)NCC(=O)N3CCC(C(N)=O)CC3)c3ccccc3c2=O)cc1OC | -3.96%
O=C(c1cc(COc2c(F)cccc2F)on1)N1CCSCC1 | 54.8% (active)
CCCS(=O)(=O)N1CCN=C1SCc1cccc(F)c1 | -1.71%
Cc1ccc(C(=O)O)cc1-c1ccc(/C=C2\SC(=O)N(CC(=O)Nc3ccc4c(c3)OCO4)C2=O)o1 | -2.31%
O=C(c1cccc(N2CCCC2=O)c1)N1CCOCC1 | -1.05%
Cc1ccc(Oc2cnn(-c3ccccc3)c(=O)c2Br)cc1 | 12.3%
CCc1c(C)nc(SCC(=O)NC2CCCC2)[nH]c1=O | 4.69%
Cc1nc(-c2ccccc2)cn2c1nc1ccccc12 | 12.4%
Cc1c(Cl)cnc(NC(=O)COC(=O)c2ccc(S(=O)(=O)NCc3ccco3)cc2)c1Cl | -0.376%
COc1ccc(C(C)NC(=O)C2CCCC2)cc1 (stereo unspecified) | -0.457%
COc1ccccc1CNC(=O)C1CCN(S(C)(=O)=O)CC1 | -1.24%
Cn1c(CCC(=O)OCC(=O)NCc2ccccc2Cl)nc(=O)c2ccccc21 | -1.91%
CN(c1ccccc1)c1ccc([N+](=O)[O-])c2nonc12 | 12% (active)
Cc1ccc(-c2csc(NC3OC(=O)c4ccccc43)n2)cc1 (stereo unspecified) | 21.8% (active)
CCOC(=O)c1ccc(NC2Nc3cc(C)nn3S2)cc1 (stereo unspecified) | 5.82%
Cc1ccc(C(=O)Nc2sc(Cc3ccc4c(c3)OCO4)c(C)c2C(N)=O)cc1 | -4.2%
Clc1ccc(N/N=C/c2cccs2)nn1 | 22.2% (active)
COc1ccc(/C(C)=N/Nc2cc(C(F)(F)F)ccc2Cl)c(OC)c1 | -5.52%
CC(=O)N1CCc2cc(S(=O)(=O)NC3CCCCC3)ccc21 | -2.05%

Compound | max response
CCN(CC)CC(=O)Nc1sc2c(c1C(=O)c1ccccc1C)CCC2 | -2.82%
Cc1ccc2c(c1)N(CC(=O)NCCCN1CCCCC1)C(=O)c1cccnc1O2 | 1.05%
Cc1cc(C(=O)NC2CCN(Cc3ccccc3)CC2)n[nH]1 | -5.5%
CCc1ccc(CNC(=O)C2CCN(c3nnc(C)c4c(C)n(-c5ccc(C)cc5)nc34)CC2)cc1 | -4.27%
Cc1ccc(C(=O)N(CN2CCCC2=O)c2ccc(F)cc2)cc1 | 11.4% (active)
NC(=O)c1c(NC(=O)CSc2nc(N)cc(=O)[nH]2)sc2c1CCCC2 | -0.688%
COc1ccccc1N1N=C(c2cccs2)CC1c1ccccc1 (stereo unspecified) | 6.34%
Cc1ccc(S(=O)(=O)CC(=O)Nc2nnc(C)s2)cc1 | -6.45%
CCCCNC(=O)CSc1nc2ccc(NC(=O)CSc3nnc(COc4ccccc4C)n3C)cc2s1 | 5.25%
CCCOc1ccc(C(=O)C(CCC(CNCC)C(=O)c2ccc(OCCC)cc2)CNCC)cc1 (stereo unspecified) | -10%
CC(C)(C)NC(=O)COc1ccc(CNc2ccc3[nH]c(=O)[nH]c3c2)cc1 | -1.49%
CN1C(=O)c2cccc3c(N)ccc(c23)C1=O | -4.64%
Cn1cnc([N+](=O)[O-])c1Sc1ccccc1 | -3.34%
COc1cc(NS(=O)(=O)c2ccc3ccccc3c2)c2ncccc2c1 | -1.06% and -1.79%
Cc1ccc(N2C(=O)CC(NCc3ccc4c(c3)OCO4)C2=O)cc1Cl (stereo unspecified) | 24% (active)
COc1cccc(NC(=O)CN(C)C(=O)c2ccccc2CCc2ccccc2)c1 | -2.98%
CC1CCN(C(=S)c2cccc([N+](=O)[O-])c2)CC1 | -0.525%
COc1ccc(CCNS(=O)(=O)c2cccc3cccnc23)cc1OC | -1.86%
O=C(CCNS(=O)(=O)c1cccs1)N1CCN(c2ccc(F)cc2)CC1 | -5.58%
CC(C)c1ccccc1OCC(O)CN(CC(O)COc1cccc2ccccc12)C(C)C (stereo unspecified) | -5.17%
O=C(NCc1ccco1)/C(=C/c1cccc([N+](=O)[O-])c1)NC(=O)c1ccco1 | 1.87%
Cc1cc(Cl)ccc1C(=O)C1CCCN(C(=O)c2nonc2C)C1 (stereo unspecified) | -0.841%
